Platelet DG rel = platelet dense granule release activity; human platelet-rich plasma, SFLLRN dense granule ATP release, luminescence; AID 1663; actives 0.22% (n = 300,000); inhibition, %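 (compounds screened at 7.5 µM in platelet-rich plasma)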;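 active = mean replicate score, as percent of positive control, at or above 50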
HSP90 inh = inhibitors of HSP90 luciferase refolding in rabbit reticulocyte lysate; luciferase refolding luminescence, 3 h; actives 0.91% (n = 290,000); inhibition, % at 5.6 µM;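 active = inhibition above the screen-wide mean plus 3 SD, computed separately per campaign, cut at about 16% in these data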;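 also: inhibitors lower the luminescence because luciferase stays unfolded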
SENP6 inh = blocks the human protease SENP6 | inhibition, % at 10 µM | actives 1.8% (n = 330,000) | AID 2599 | Recombinant SENP6 catalytic domain, aminoluciferin luminescence;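 active = inhibition above about 50% at the single tested dose, limit read from the data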
SENP8 block-1 = blocks the human protease SENP8 | AID 2540 | inhibition, % at 10 µM | Q96LD8 | actives 1.2% (n = 330,000) | purified SENP8, Z-RLRGG-aminoluciferin cleavage, luminescence; in the data active = inhibition above about 50%
Target sequence (Q96LD8 whole entry, looked up): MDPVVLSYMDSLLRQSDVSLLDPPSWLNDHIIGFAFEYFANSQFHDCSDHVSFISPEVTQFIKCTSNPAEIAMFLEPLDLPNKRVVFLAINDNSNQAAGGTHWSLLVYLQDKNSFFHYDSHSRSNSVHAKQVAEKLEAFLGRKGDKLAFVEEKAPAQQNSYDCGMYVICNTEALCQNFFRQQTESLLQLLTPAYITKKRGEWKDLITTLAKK
SENP8 block-2 = SENP8 (human) protease inhibition | AID 602440 | actives 0.64% (n = 360,000) | inhibition, % at 20 µM | recombinant SENP8, Nedd8 substrate fluorescence; in the data active = inhibition mostly above about 40%, no sharp cut-off; inactive = mostly below about 27%
SENP7 block = inhibitors of human SENP7 protease; recombinant SENP7, Z-RLRGG-aminoluciferin luminescence, 40 min; AID 434973; inhibition, % at 5 µM; actives 1.5% (n = 330,000);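 active = inhibition above about 50% at the single test dose, limit read from the data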
Target sequence (Q9BQF6 706-1050 limits assumed): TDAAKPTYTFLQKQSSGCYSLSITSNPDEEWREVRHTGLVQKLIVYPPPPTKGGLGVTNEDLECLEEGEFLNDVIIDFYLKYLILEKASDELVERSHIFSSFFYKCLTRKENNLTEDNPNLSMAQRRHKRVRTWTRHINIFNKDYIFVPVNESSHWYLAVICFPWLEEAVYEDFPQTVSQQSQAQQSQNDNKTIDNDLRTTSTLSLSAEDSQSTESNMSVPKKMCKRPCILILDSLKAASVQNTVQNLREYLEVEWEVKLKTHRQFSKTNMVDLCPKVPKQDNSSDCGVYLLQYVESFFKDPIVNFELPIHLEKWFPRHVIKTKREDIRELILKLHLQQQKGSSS
HSP90 confirm = confirmation of HSP90 inhibitors. rabbit reticulocyte lysate, luciferase refolding luminescence, 3 h. actives 64% (n = 2,300). inhibition, % at 5.9 µM. shares compounds with HSP90 inh; in the data active = inhibition above about 18%
FLuc counter = firefly luciferase inhibition, HSP90 counter-screen; shares compounds with HSP90 inh; purified native firefly luciferase, luminescence; actives 48% (n = 2,300); AID 1847; inhibition, % at 5.9 µM;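 active = inhibition above the mean inhibition of all tested sample wells plus 3 SD, cut at about 10% in these data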
Each line names hits and unclear results; the compound was inactive in the other large screens (follow-up assays come after a bar, where shown). Only some compounds are listed: those with a hit (about 2.8% of all), similar ones and a draw of the others.

COc1ccc(/C=C/C(=O)c2ccc(OC)cc2OC)cc1	none
Cc1cccc(Nc2nc3c(s2)CCCC3)c1	none (no result: SENP6 inh, SENP8 block-1, SENP7 block)
CN(CC(=O)Nc1ccc(F)c(F)c1F)C(=O)C1CCC1	none (no result: HSP90 inh)
COc1cccc(-n2c(C)cc(/C=C3\C(=N)N4N=C(CC(=O)N5CCOCC5)SC4=NC3=O)c2C)c1	none
CC(=O)/C=C(\C)Nc1ccccc1O	HSP90 inh 18 | HSP90 confirm 26 | FLuc counter inactive
CC(c1ccccc1)n1c(-c2cccs2)nc2c(c(=O)c3ccccc3n2C)c1=O (stereo unspecified)	HSP90 inh 25 | HSP90 confirm inactive | FLuc counter inactive
Cc1cc(C(=O)COC(=O)c2ccccc2Br)c(C)n1CC1CCCO1 (stereo unspecified)	HSP90 inh 85, SENP6 inh 95, SENP8 block-1 93, SENP7 block 94 | HSP90 confirm 84 | FLuc counter 84
O=C(/C=C/c1cccc(Cl)c1)OCC(=O)c1ccc[nH]1	none (no result: Platelet DG rel, HSP90 inh, SENP6 inh, SENP8 block-1, SENP7 block)
CC(=O)c1cccc(OC(=O)Oc2cccc(C(C)=O)c2)c1	none (no result: Platelet DG rel, HSP90 inh, SENP6 inh, SENP8 block-1, SENP7 block)
Cc1nnc(N/N=C\c2ccc(-c3ccccc3[N+](=O)[O-])o2)n1N	HSP90 inh 38 (no result: SENP6 inh, SENP8 block-1, SENP7 block) | HSP90 confirm inactive | FLuc counter inactive
CCCCn1c(SCC(=O)NC2CC2)nc2ccccc2c1=O	none
Cc1c(NC(=S)NC(=O)c2sc3ccccc3c2Cl)cccc1C(=O)O	HSP90 inh 43 | HSP90 confirm 63 | FLuc counter 11
CC(=O)Nc1ccccc1OCC(=O)c1cc(C)n(Cc2cccs2)c1C	HSP90 inh 47 | HSP90 confirm 69 | FLuc counter inactive
O=C(C(=O)c1cccnc1)c1cccnc1	HSP90 inh 20 | HSP90 confirm inactive | FLuc counter inactive
CC(C)C(=O)Nc1ccc2oc(-c3cc(F)c(F)cc3Cl)nc2c1	none
CC(C)Sc1nc(SCC(=O)NCc2ccco2)c2c3c(sc2n1)COC(C)(C)C3	HSP90 inh 21 | HSP90 confirm 36 | FLuc counter inactive
COCC(C)n1c(C)cc(C(=O)Cn2nc(C(=O)O)c3ccccc3c2=O)c1C (stereo unspecified)	HSP90 inh 41.7 | HSP90 confirm 51.8 | FLuc counter inactive
Cc1ccc(NC(=O)c2noc3c2CCC3)cc1C	none (no result: SENP6 inh, SENP8 block-1, SENP7 block)
COc1cc(C(=O)Nc2scc(-c3ccc(Br)cc3)c2C(=O)O)cc(OC)c1OC	none
Cc1cc(-c2ccccc2)c2c(=O)[nH][nH]c2n1	HSP90 inh 18.3 | HSP90 confirm inactive | FLuc counter inactive
COc1cccc(C(=O)Nc2ccc(N3CCN(S(C)(=O)=O)CC3)cc2)c1	HSP90 inh 18 | HSP90 confirm inactive | FLuc counter inactive
CCCCc1c(-c2ccccc2OC)ncn1CCc1ccccc1Cl	none (no result: Platelet DG rel, HSP90 inh, SENP6 inh, SENP8 block-1, SENP7 block)
Brc1ccc(C2=Nn3cnnc3SC2)cc1	none
Cc1ccc(C(=O)N/C(=C/c2ccc(-c3cccc([N+](=O)[O-])c3)o2)C(=O)NC(C)(C)C)cc1	none
Cc1sc2nc3c4ccccc4c(NCc4ccco4)nn3c(=O)c2c1C	HSP90 inh 79, SENP6 inh 72, SENP8 block-1 71, SENP7 block 76 (no result: Platelet DG rel) | HSP90 confirm inactive | FLuc counter inactive
COc1c(O)cc2c(c1O)C1OC(CO)C(O)C(O)C1OC2=O (stereo unspecified)	none (no result: Platelet DG rel, HSP90 inh)
Cc1ccn2c(-c3n[nH]c(=S)n3C)c(C)nc2c1	none
O=C(O)c1ccc(-c2ccc(-c3ccccc3)cc2)s1	HSP90 inh 94, SENP6 inh 99, SENP8 block-1 97, SENP7 block 101 | HSP90 confirm 93 | FLuc counter 83
N#Cc1c(N)[nH]c(C(=O)c2ccccc2)c1-c1ccccc1Br	none (no result: Platelet DG rel, HSP90 inh, SENP6 inh, SENP8 block-1, SENP7 block)
Cc1nnc(N/N=C/c2ccc(-c3ccccc3F)o2)n1N	HSP90 inh 65 | HSP90 confirm 18 | FLuc counter inactive
CCC(=O)N1CCc2cc(S(=O)(=O)CCC(=O)NCc3ccco3)ccc21	HSP90 inh 23 | HSP90 confirm inactive | FLuc counter inactive
Nc1ccccc1SSc1ccccc1N	none | HSP90 confirm 36 | FLuc counter inactive
Cc1ccccc1OCC(=O)N(CC(C)C)c1c(N)n(CC(C)C)c(=O)[nH]c1=O	HSP90 inh 45 | HSP90 confirm inactive | FLuc counter inactive
CC(C)(C)c1ccc(-c2conc2N)cc1	HSP90 inh 69 | HSP90 confirm inactive | FLuc counter inactive
Cc1cc(C(=O)Cn2nc(C(=O)O)c3ccccc3c2=O)c(C)n1CC(F)(F)F	HSP90 inh 25.8 | HSP90 confirm 44.5 | FLuc counter inactive
CCCCC1CCC(C(=O)NCC(c2ccco2)N2CCOCC2)CC1 (stereo unspecified)	none
Cc1nnc(NC(=O)c2sc3ccccc3c2Cl)s1	HSP90 inh 18 | HSP90 confirm 35 | FLuc counter 18
O=C(CN1C(=O)CCC1=O)NNc1ccc2ccccc2c1	HSP90 inh 26 | HSP90 confirm inactive | FLuc counter inactive
CC1CN/C(=C\C(=O)c2ccccc2)C(=O)N1 (stereo unspecified)	none
CCC1(CC)NC(=O)N(CC(=O)OCC(=O)c2ccccc2OC)C1=O	none (no result: HSP90 inh)
COc1cc(C2NC(=O)NC(c3ccccc3)=C2C(C)=O)c(Br)c(Br)c1O (stereo unspecified)	HSP90 inh 18 | HSP90 confirm inactive | FLuc counter inactive
CC(C)N1CC(C(=O)Nc2ccc(S(=O)(=O)N3CCCCC3)cc2)CC1=O (stereo unspecified)	HSP90 inh 26 | HSP90 confirm inactive | FLuc counter inactive
CCc1nnc(NC(=O)CN2CCN(Cc3ccccc3Cl)CC2)s1	none
c1coc(CNc2nc(-c3cccs3)cs2)c1	HSP90 inh 18 | HSP90 confirm inactive | FLuc counter inactive
CC(=O)c1ccccc1NC(=O)COC(=O)CN1C(=O)C2CCCCC2C1=O (stereo unspecified)	none (no result: Platelet DG rel, HSP90 inh)
COc1ccc(NC(=O)c2cc3cccc(OC)c3oc2=Nc2ccc(C(=O)O)cc2)cc1OC	none (no result: SENP6 inh, SENP8 block-1, SENP7 block)
CN(CC(=O)NCc1ccncc1)S(=O)(=O)c1cc(Cl)ccc1Cl	HSP90 inh 53.3 | HSP90 confirm inactive | FLuc counter inactive
C=C1C2(C(=O)NCc3ccco3)CCC(C2)C1(C)C (stereo unspecified)	HSP90 inh 20 | HSP90 confirm inactive | FLuc counter inactive
Cc1nnc(N/N=C/c2c(Cl)cccc2Cl)n1N	HSP90 inh 19 | HSP90 confirm inactive | FLuc counter inactive
Cc1ccn(CC(=O)NC2CCCN(Cc3ccc(CC(C)C)cc3)C2)n1 (stereo unspecified)	none
O=C(Nc1ccccc1Cl)c1ccc(=O)[nH]n1	none
COc1cc(NCCCC(C)N)c2ncccc2c1 (stereo unspecified)	HSP90 inh 23, SENP8 block-2 57 (no result: SENP6 inh, SENP8 block-1, SENP7 block) | HSP90 confirm inactive | FLuc counter inactive
COc1ccc(/C=C2/SC(=S)N(Cc3ccccc3)C2=O)cc1O	none
